# Where “and” joins values, the source holds several entries; their conditions need not be identical. Identical values can stand only once. Results filed as inconclusive are left out. A call without a number means that no potency is given here. Some compounds were tested as several samples or in several runs, with calls that do not always agree. Calls of active or inactive are those of the source. Unless noted, calls come from the whole dose curve; as a rule, active = well fitted curve in the direction sought with a large enough effect in the repeat runs; inconclusive = weak or mixed curves; inactive = no such curve, though single readings can be large; an effect the other way counts as inactive or inconclusive.
# What was measured:
# [1] = qHTS assay to identify aromatase inhibitors - cell viability counter screen (AID 743084);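 note: cells stimulated with testosterone during compound exposure; nearly all actives have a fitted effect of over 55% in size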; note: potency is the fitted concentration of half-maximal effect
# [2] = qHTS assay to identify small molecule that activate the aryl hydrocarbon receptor (AhR) signaling pathway - cell viability counter screen (AID 743086); note: nearly all actives have a fitted effect of over 45% in size; note: potency is the fitted concentration of half-maximal effect
# Outline: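 HepG2-AhR-luc (HG2L7.5c1) cells, 4000/well, treated 24 h at 37 C with compound; viability measured as CellTiter-Fluor fluorescence after 30 min in the same wells as the luciferase read.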
# [3] = molecular target: Peroxisome proliferator-activated receptor gamma (Homo sapiens) (UniProt P37231); test: qHTS assay to identify small molecule agonists of the peroxisome proliferator-activated receptor gamma (PPARg) signaling pathway (AID 743094; active = well fitted activation curve with a large enough effect in the signal ratio in the repeat runs, not every such curve was filed as active; the % refers to the signal ratio)
# Chain of Peroxisome proliferator-activated receptor gamma (Homo sapiens) (P37231 whole entry, looked up): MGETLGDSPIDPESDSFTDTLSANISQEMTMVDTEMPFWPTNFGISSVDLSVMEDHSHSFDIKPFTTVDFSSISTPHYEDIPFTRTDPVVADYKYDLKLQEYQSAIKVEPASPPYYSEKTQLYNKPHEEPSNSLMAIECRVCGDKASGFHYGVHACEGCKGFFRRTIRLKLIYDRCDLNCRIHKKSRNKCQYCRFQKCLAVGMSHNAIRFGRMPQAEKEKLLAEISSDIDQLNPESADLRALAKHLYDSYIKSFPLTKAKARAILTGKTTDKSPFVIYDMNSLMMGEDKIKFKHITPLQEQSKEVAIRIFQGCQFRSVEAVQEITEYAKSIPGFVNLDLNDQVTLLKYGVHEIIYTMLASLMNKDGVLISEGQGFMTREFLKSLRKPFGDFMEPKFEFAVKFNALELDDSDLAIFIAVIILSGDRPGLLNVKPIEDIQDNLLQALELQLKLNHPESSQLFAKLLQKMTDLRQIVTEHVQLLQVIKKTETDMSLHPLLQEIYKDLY
# Outline: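 HEK293H PPARg-bla cells, 5 h settle at 37C/5% CO2; compound (DMSO) 17 h, 37C; B/G FRET substrate 1 h RT; fluorescence intensity read-out. qHTS format.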
# [4] = qHTS assay to identify small molecule antagonists of the peroxisome proliferator-activated receptor gamma (PPARg) signaling pathway - cell viability counter screen (AID 743194); settings: Potency: co-treated with 50 nM rosiglitazone; note: nearly all actives have a fitted effect of over 55% in size; note: potency is the fitted concentration of half-maximal effect
# Outline: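 Cytotoxicity counter screen in PPARg-bla HEK293H cells, same wells as reporter assay. Compounds plus 50 nM rosiglitazone (final) for 17 h at 37 C, then viability read by CellTiter-Glo luminescence.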
# [5] = qHTS assay for small molecule agonists of the antioxidant response element (ARE) signaling pathway (AID 743202; active = well fitted activation curve with a large enough effect in the signal ratio in the repeat runs, not every such curve was filed as active; the % refers to the signal ratio; note: potency is the fitted concentration of half-maximal effect)
# Outline: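 HepG2 ARE-bla reporter line, 2,000 cells/well; 5 h preincubation 37 C/5% CO2; compound (DMSO) 16 h 37 C; B/G FRET substrate 2 h RT; fluorescence intensity.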
# [6] = qHTS assay for small molecule agonists of the antioxidant response element (ARE) signaling pathway - cell viability counter screen (AID 743203; calls by dose curve; note: nearly all actives have a fitted effect of over 55% in size)
# Outline: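 Luminescence read-out (CellTiter-Glo, 30 min at room temperature) measured cell viability in the same wells as the ARE beta-lactamase reporter. HepG2 ARE-bla cells were treated with compounds for 16 hrs at 37C/5% CO2.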
# [7] = qHTS assay for small molecule activators of the heat shock response signaling pathway - cell viability counter screen (AID 743209); note: nearly all actives have a fitted effect of over 50% in size; note: potency is the fitted concentration of half-maximal effect
# Outline: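 HSE-bla HeLa; 1500 cells/well; overnight 37 C, 5% CO2; compound 5 h 37 C; LiveBLAzer B/G substrate 2.5 h RT; CellTiter-Glo 30 min RT; luminescence.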
# [8] = qHTS assay for small molecule activators of the heat shock response signaling pathway (AID 743210; active = well fitted activation curve with a large enough effect in the signal ratio in the repeat runs, with a control signal flat, not every such curve was filed as active; the % refers to the signal ratio;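 note: HeLa cells with beta-lactamase reporter driven by heat shock elements; series mostly up to about 63 µM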)
# Outline: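 Beta-lactamase reporter read-out: FRET substrate fluorescence after 2.5 h at RT, following 5 h compound treatment at 37 C of HeLa cells carrying HSE-driven bla reporter; quantitative HTS format.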
# [9] = qHTS assay to identify small molecule antagonists of the peroxisome proliferator-activated receptor delta (PPARd) signaling pathway - cell viability counter screen (AID 743213); note: nearly all actives have a fitted effect of over 50% in size
# Outline: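 Agonist-stimulated (L165041, 300 nM final) HEK293H PPARd UAS-bla cells are exposed to compounds for 17 h at 37 C, and ATP-based luminescence (CellTiter-Glo) from the same wells reports cytotoxicity.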
# [10] = qHTS assay to identify small molecule agonists of the farnesoid-X-receptor (FXR) signaling pathway - cell viability counter screen (AID 743218); note: nearly all actives have a fitted effect of over 45% in size; note: potency is the fitted concentration of half-maximal effect
# Outline: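 Luminescence from CellTiter-Glo, read after 30 min at RT, reports viability of GeneBLAzer FXR-UAS-bla HEK 293T cells treated 16 h with compounds in the wells used for the beta-lactamase reporter.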
# [11] = molecular target: Aryl hydrocarbon receptor (Homo sapiens) (UniProt P35869); test: qHTS assay to identify small molecule that activate the aryl hydrocarbon receptor (AhR) signaling pathway (AID 743085); note: nearly all actives have a fitted effect of over 15% in size; note: potency is the fitted concentration of half-maximal effect;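 for activation: HG2L7.5c1 human HepG2 liver cells with stably integrated DRE-driven firefly reporter; series mostly up to about 70 µM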
# Chain of Aryl hydrocarbon receptor (Homo sapiens) (P35869 whole entry, looked up): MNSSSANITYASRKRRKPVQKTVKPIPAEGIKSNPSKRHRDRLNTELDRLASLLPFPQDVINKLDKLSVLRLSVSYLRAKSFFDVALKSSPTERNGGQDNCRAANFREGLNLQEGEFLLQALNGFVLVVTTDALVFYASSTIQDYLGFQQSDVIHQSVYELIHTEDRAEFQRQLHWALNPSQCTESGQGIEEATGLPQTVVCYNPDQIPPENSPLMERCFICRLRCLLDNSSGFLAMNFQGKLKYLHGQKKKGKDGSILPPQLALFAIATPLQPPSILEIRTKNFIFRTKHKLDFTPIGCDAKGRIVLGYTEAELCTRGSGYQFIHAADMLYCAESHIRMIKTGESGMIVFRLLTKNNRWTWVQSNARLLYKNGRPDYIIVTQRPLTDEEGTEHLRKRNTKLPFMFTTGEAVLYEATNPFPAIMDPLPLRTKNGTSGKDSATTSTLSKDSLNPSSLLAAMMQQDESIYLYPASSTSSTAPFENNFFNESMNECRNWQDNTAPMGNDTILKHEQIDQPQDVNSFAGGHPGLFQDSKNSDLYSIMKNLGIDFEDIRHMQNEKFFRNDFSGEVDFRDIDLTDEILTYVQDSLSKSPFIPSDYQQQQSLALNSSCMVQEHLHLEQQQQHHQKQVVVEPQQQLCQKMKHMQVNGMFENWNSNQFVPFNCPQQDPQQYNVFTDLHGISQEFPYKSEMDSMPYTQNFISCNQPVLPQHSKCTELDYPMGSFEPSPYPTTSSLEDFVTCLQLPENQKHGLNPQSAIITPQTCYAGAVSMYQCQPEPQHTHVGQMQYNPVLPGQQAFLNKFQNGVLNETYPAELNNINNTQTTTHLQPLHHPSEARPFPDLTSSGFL
# Outline: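 Luminescence read-out: ONE-Glo reagent, 30 min at room temperature, in HG2L7.5c1 HepG2 reporter cells treated 24 h at 37C. Viability was measured beforehand by CellTiter-Fluor fluorescence after 30 min at 37C.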
# [12] = molecular target: Peroxisome proliferator-activated receptor gamma (Homo sapiens) (UniProt P37231); test: qHTS assay to identify small molecule antagonists of the peroxisome proliferator-activated receptor gamma (PPARg) signaling pathway (AID 743191; calls by dose curve; note: nearly all actives have a fitted effect of over 30% in size; note: potency is the fitted concentration of half-maximal effect)
# Outline: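 GeneBLAzer PPARg UAS-bla HEK293H cells, 5 h post-plating, exposed to compounds 17 h at 37C. LiveBLAzer B/G FRET substrate added for 1 h at room temperature; beta-lactamase reporter read by fluorescence intensity.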
# [13] = qHTS assay to identify small molecule agonists of the peroxisome proliferator-activated receptor delta (PPARd) signaling pathway - cell viability counter screen (AID 743211); note: nearly all actives have a fitted effect of over 55% in size; note: potency is the fitted concentration of half-maximal effect
# Outline: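 Read-out: CellTiter-Glo luminescence, 30 min RT, measured in the same wells as the beta-lactamase reporter. Cells: GeneBLAzer PPAR delta UAS-bla HEK293H, 3000 cells/well, compound exposure 17 h at 37C.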
# [14] = molecular target: Peroxisome proliferator-activated receptor delta (Homo sapiens) (UniProt Q03181); test: qHTS assay to identify small molecule agonists of the peroxisome proliferator-activated receptor delta (PPARd) signaling pathway (AID 743212; calls by dose curve)
# Chain of Peroxisome proliferator-activated receptor delta (Homo sapiens) (Q03181 whole entry, looked up): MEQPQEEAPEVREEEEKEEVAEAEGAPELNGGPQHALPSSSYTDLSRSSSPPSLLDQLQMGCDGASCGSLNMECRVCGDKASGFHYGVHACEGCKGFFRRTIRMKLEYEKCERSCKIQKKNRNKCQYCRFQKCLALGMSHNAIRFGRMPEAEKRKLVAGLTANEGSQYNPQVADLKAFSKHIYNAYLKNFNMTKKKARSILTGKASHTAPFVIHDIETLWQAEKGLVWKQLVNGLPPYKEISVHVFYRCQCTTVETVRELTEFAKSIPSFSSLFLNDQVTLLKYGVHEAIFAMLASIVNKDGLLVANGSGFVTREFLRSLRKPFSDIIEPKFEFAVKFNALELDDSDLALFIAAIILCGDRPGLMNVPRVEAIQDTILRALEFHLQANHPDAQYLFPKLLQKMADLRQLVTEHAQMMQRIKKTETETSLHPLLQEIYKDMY
# Outline: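 Read-out: beta-lactamase FRET fluorescence after 2 h room-temperature incubation with LiveBLAzer B/G substrate. Cells were HEK293H carrying a UAS-bla reporter for PPARd, treated at 37 C with DMSO-dissolved compounds.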
# [15] = molecular target: Peroxisome proliferator-activated receptor delta (Homo sapiens) (UniProt Q03181); test: qHTS assay to identify small molecule antagonists of the peroxisome proliferator-activated receptor delta (PPARd) signaling pathway (AID 743215; active = well fitted inhibition curve with a large enough effect in the signal ratio in the repeat runs, not every such curve was filed as active; the % refers to the signal ratio; note: series mostly up to about 62 µM)
# Outline: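 HEK293H GeneBLAzer PPARd UAS-bla reporter cells; cpd + L165041 300 nM final, 17 h 37 C; LiveBLAzer B/G FRET substrate 2 h RT; fluorescence intensity read-out. Antagonist mode.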
# [16] = molecular target: Bile acid receptor (Homo sapiens) (UniProt Q96RI1); test: qHTS assay to identify small molecule antagonists of the farnesoid-X-receptor (FXR) signaling pathway (AID 743217; active = well fitted inhibition curve with a large enough effect in the signal ratio in the repeat runs, not every such curve was filed as active; the % refers to the signal ratio; note: potency is the fitted concentration of half-maximal effect)
# Chain of Bile acid receptor (Homo sapiens) (Q96RI1 whole entry, looked up): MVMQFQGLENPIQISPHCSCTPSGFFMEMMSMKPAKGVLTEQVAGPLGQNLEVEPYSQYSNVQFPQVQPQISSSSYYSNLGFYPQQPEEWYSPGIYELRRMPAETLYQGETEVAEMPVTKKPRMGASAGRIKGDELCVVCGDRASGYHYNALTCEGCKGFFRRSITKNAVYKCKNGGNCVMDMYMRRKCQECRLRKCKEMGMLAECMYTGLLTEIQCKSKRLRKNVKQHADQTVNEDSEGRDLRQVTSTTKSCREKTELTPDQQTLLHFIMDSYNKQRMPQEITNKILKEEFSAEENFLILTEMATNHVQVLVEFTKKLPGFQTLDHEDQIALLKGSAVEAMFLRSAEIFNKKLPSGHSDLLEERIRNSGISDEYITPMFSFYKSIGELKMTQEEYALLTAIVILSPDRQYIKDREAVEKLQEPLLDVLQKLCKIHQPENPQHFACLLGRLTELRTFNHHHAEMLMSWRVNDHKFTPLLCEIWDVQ
# Outline: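 Read-out: beta-lactamase FRET fluorescence (LiveBLAzer B/G substrate, 2 h, room temperature) in GeneBLAzer FXR-UAS-bla HEK 293T cells. Compounds were co-dosed with 50 uM chenodeoxycholic acid (final) and incubated 16 h at 37 °C.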
# [17] = molecular target: Vitamin D3 receptor (Homo sapiens) (UniProt P11473); test: qHTS assay to identify small molecule agonists of the vitamin D receptor (VDR) signaling pathway (AID 743222; calls by dose curve)
# Chain of Vitamin D3 receptor (Homo sapiens) (P11473 whole entry, looked up): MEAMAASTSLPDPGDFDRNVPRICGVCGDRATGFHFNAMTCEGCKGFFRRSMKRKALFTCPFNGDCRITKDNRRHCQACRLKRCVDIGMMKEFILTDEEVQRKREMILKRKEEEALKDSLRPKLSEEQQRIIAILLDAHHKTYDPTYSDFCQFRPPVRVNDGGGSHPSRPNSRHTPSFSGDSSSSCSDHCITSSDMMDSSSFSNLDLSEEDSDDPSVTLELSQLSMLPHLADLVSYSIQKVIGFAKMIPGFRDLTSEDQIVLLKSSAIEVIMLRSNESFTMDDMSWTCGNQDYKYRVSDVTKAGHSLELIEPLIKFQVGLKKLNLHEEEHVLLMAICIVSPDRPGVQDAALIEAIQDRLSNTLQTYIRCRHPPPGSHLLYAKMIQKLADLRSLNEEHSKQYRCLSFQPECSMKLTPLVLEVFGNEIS
# Outline: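 Beta-lactamase reporter readout (LiveBLAzer B/G FRET, 2 h RT) in VDR-bla cells after 16 h compound treatment at 37C, 5% CO2; cells pre-incubated 4 h before pin transfer of DMSO solutions.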
# [18] = molecular target: Vitamin D3 receptor (Homo sapiens) (UniProt P11473); test: qHTS assay to identify small molecule antagonists of the vitamin D receptor (VDR) signaling pathway (AID 743223; active = well fitted inhibition curve with a large enough effect in the signal ratio in the repeat runs, not every such curve was filed as active; the % refers to the signal ratio)
# Outline: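 Beta-lactamase reporter read-out: FRET substrate fluorescence after 2 h at room temperature, following 16 h exposure of VDR-bla cells to test compound plus 3 nM (final) 1alpha,25-dihydroxyvitamin D3 agonist at 37C.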
# [19] = molecular target: Bile acid receptor (Homo sapiens) (UniProt Q96RI1); test: qHTS assay to identify small molecule agonists of the farnesoid-X-receptor (FXR) signaling pathway (AID 743220; active = well fitted activation curve with a large enough effect in the signal ratio in the repeat runs, not every such curve was filed as active; the % refers to the signal ratio)
# Outline: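 FXR-UAS-bla HEK 293T cells carrying a UAS-driven beta-lactamase reporter were plated for 5 h at 37C/5% CO2, then exposed to DMSO-dissolved Tox21 10K compounds for 16 h at 37C. A LiveBLAzer B/G FRET substrate was loaded for 2 h at room temperature before fluorescence reading.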
# [20] = qHTS assay to identify small molecule antagonists of the farnesoid-X-receptor (FXR) signaling pathway - cell viability counter screen (AID 743221; active = well fitted cell-killing curve with a large enough effect in the repeat runs, not every such curve was filed as active; note: nearly all actives have a fitted effect of over 50% in size; note: potency is the fitted concentration of half-maximal effect)
# Outline: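 HEK 293T FXR-bla cells, 5 h pre-incubation; compound + CDCA 50 uM final, 16 h, 37 C; beta-lactamase FRET read first, then CellTiter-Glo luminescence, 30 min RT.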
Compound,Potency [1],Potency [2],Potency [3],Potency [4],Potency [5],Potency [6],Potency [7],outcome [8],Potency [9],Potency [10],Potency [11],Potency [12],Potency [13],outcome [14],Potency [15],Potency [16],outcome [17],outcome [18],outcome [19],Potency [20]
O=C(NCc1cccnc1)Nc1ccc([N+](=O)[O-])cc1,inactive,inactive,inactive,inactive,inactive,inactive,inactive,inactive,inactive,inactive,,,,,,,,,,
CCc1ccc(C(=O)NN(C(=O)c2cc(C)cc(C)c2)C(C)(C)C)cc1,6.86 µM (active),,inactive,inactive,61.1 µM (active),,inactive,inactive,,,inactive,inactive,inactive,inactive,inactive,54.9 µM (active),inactive,,,
C/C=C/C=O,inactive,inactive,inactive,inactive,,inactive,inactive,inactive,,inactive,,inactive,inactive,,,,inactive,inactive,,
COCC(C)N(C(=O)CCl)c1c(C)csc1C (stereo not given),inactive,inactive,inactive,inactive,4.33 µM (active),,inactive,inactive,,inactive,,,inactive,,,inactive,,,inactive,inactive
C=CC[C@]1(O)CC[C@H]2[C@@H]3CCC4=CC(=O)CCC4=C3C=C[C@@]21C,inactive,inactive,,,,inactive,inactive,inactive,inactive,inactive,5.96 µM (active),,inactive,,,,,,,
C=COC(C)=O,inactive,inactive,inactive,inactive,inactive,inactive,inactive,inactive,inactive,inactive,,inactive,inactive,,,,inactive,,,inactive
COc1c(C(C)(C)C)cc([N+](=O)[O-])c(C)c1[N+](=O)[O-],inactive,inactive,inactive,inactive,inactive,inactive,inactive,inactive,inactive,inactive,,inactive,inactive,inactive,inactive,,inactive,,,inactive
CCOC(=O)CBr,inactive,inactive,inactive,inactive,inactive,inactive,inactive,inactive,inactive,,,inactive,inactive,inactive,inactive,inactive,inactive,inactive,inactive,inactive
Nc1ccc([N+](=O)[O-])cc1[N+](=O)[O-],inactive,inactive,inactive,inactive,,,inactive,inactive,,,,,,inactive,,,inactive,inactive,,inactive
O=C(CCl)c1ccc(Cl)cc1Cl,inactive,inactive,,,5.31 µM (active),,8.41 µM (active),,,,,,18.8 µM (active),,,inactive,,,,inactive and 29.8 µM (active)
CCCC(Cn1cncn1)c1ccc(Cl)cc1Cl (stereo not given),inactive,inactive,,,,inactive,,inactive,inactive,inactive,,,,inactive,inactive,,inactive,,inactive,
O=C1C(=O)c2cccc3cccc1c23,inactive,inactive,,,,inactive,,,inactive,inactive,,,,inactive,inactive,,,,,inactive
CCOP(=S)(Oc1ccc([N+](=O)[O-])cc1)c1ccccc1 (stereo not given),inactive,inactive,,inactive,,inactive,inactive,,,,,,inactive,inactive,,,inactive,inactive,,inactive
CCOP(=O)(OCC)O/C(=C/Cl)c1ccc(Cl)cc1Cl,inactive,inactive,inactive,inactive,,inactive,inactive,inactive,inactive,,,,inactive,inactive,,,inactive,inactive,,inactive
O=C1C(Cl)C(CCl)CN1c1cccc(C(F)(F)F)c1 (stereo not given),inactive,inactive,,inactive,,,inactive,inactive,inactive,inactive,,21.9 µM (active),inactive,inactive,inactive,,inactive,,,inactive
CCOP(=S)(OCC)Oc1cc(Cl)c(Br)cc1Cl,inactive,inactive,,,inactive,inactive,inactive,inactive,,inactive,,inactive,,inactive,,,inactive,,inactive,inactive
CNP(=O)(OC)Oc1ccc(C(C)(C)C)cc1Cl (stereo not given),inactive,inactive,,,54.5 µM (active),,inactive,inactive,inactive,inactive,,43.6 µM (active),inactive,inactive,,,inactive,inactive,,inactive
CCCN(CCC)c1c([N+](=O)[O-])cc(S(C)(=O)=O)cc1[N+](=O)[O-],inactive,inactive,,inactive,inactive,inactive,inactive,,inactive,,,inactive,inactive,inactive,,,,,,inactive
CCCCCC[N+](=O)[O-],inactive,inactive,,,,inactive,inactive,inactive,,inactive,,,,,,inactive,inactive,,inactive,inactive
NC(=O)CI,inactive,inactive,,inactive,inactive,,inactive,inactive,,inactive,,inactive,,inactive,,,inactive,,,inactive
IC(I)=C(I)I,15.4 µM (active),43.3 µM (active),,9.77 µM (active),,,,,,12.3 µM (active),,,9.77 µM (active),,,,,,,
O=C(Nc1ccccc1)Nc1cnns1,inactive,,inactive,inactive,,,inactive,inactive,inactive,,,inactive,inactive,inactive,inactive,inactive,inactive,,inactive,
CCCCNP(N)(N)=S,inactive,inactive,,inactive,inactive,inactive,inactive,inactive,inactive,,,inactive,inactive,inactive,,inactive,inactive,,inactive,inactive
